Inconclusive results are not listed. The source made the active and inactive calls. Unless noted, calls follow the shape of the full dose curve. Peptide text beside a SMILES is read from it.
Experiments:
[1] = Nuclear factor erythroid 2-related factor 2/antioxidant responsive element (Nrf2/ARE) small molecule agonists: qHTS cell viability counter screen in human keratinocytes (AID 1919968; active = well fitted curve in the direction sought with a large enough effect in the repeat runs; an effect the other way counts as inactive or inconclusive; also: nearly all actives have a fitted effect of over 55% in size; also: potency is read from the fitted curve at half-maximal effect)
Method in brief: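 KeratinoSens HaCaT cells, 1,500/well, preincubated 5 h, then exposed to compounds in DMSO for 23 h at 37 C/5% CO2. Viability read as CellTiter-Fluor fluorescence after 1 h, in the same wells as the ARE-luciferase read.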

[2] = Nuclear factor erythroid 2-related factor 2/antioxidant responsive element (Nrf2/ARE) small molecule agonists: luciferase reporter gene qHTS assay in human keratinocytes (AID 1919969); also: nearly all actives have a fitted effect of over 35% in size
[3] = target: Gonadotropin-releasing hormone receptor (Homo sapiens) (UniProt P30968); assay: Human gonadotropin-releasing hormone receptor (GnRHR) small molecule agonists, calcium flux assay in GnRHR-HEK293 cells (AID 1920063); also: nearly all actives have a fitted effect of over 35% in size
Method in brief: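 HEK293 cells stably expressing human GnRHR were dye-loaded for 1 h at 37 C. Compound was added in agonist mode and fluorescence (Ex/Em 480/540) recorded kinetically for 3 min. Fifteen concentrations, triplicates.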

[4] = target: KiSS-1 receptor (Homo sapiens) (UniProt Q969F8); assay: Human kisspeptin (KISS1R) small molecule agonists, calcium flux assay in KISS1R-HEK293 cells (AID 1920064; active = well fitted curve in the direction sought with a large enough effect in the repeat runs; an effect the other way counts as inactive or inconclusive)
Method in brief: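 HEK293 cells stably expressing human KISS1R were loaded with calcium dye for 1 h at 37 C, then given compound; fluorescence (Ex/Em 480/540) was read kinetically for 3 min. Fifteen concentrations, triplicate.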

[5] = G protein-coupled receptor (GPCR) small molecule agonists, calcium flux assay: HEK293 wild type cell line counter screen (AID 1920065)
Method in brief: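 Wild-type HEK293 cells plated 18 h, loaded with calcium dye 1 h at 37 C, then compounds added in agonist mode (ATP as positive control). Kinetic fluorescence Ex/Em 480/540 recorded 3 min at 1 sec intervals; 15 concentrations, triplicate.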

[6] = p53 small molecule agonists, cell-based qHTS assay with human liver microsomes (AID 1963577);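 also: p53 response element beta-lactamase reporter cells with liver microsomes plus NADPH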
Method in brief: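 HLM-supplemented p53RE-bla reporter assay: 16 h compound exposure at 37 C, microsomes and NADPH each 0.5 mg/mL final, read by fluorescence intensity.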

[7] = p53 small molecule agonists, cell-based qHTS assay with rat liver microsomes (AID 1963578)
Method in brief: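 Quantitative HTS of the Tox21 10K library: p53RE-bla cells, rat liver microsomes plus NADPH at 0.5 mg/mL final each, 16 h at 37 C, beta-lactamase fluorescence detection.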

[8] = p53 small molecule agonists, cell-based qHTS assay with human liver microsomes: qHTS cell viability counter screen (AID 1963579); also: nearly all actives have a fitted effect of over 45% in size
Method in brief: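 Viability of p53RE-bla cells is measured as CellTiter-Glo luminescence following a 16 h, 37 C incubation with compound, liver microsomes from human donors and NADPH.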

[9] = p53 small molecule agonists, cell-based qHTS assay with rat liver microsomes: qHTS cell viability counter screen (AID 1963580); also: nearly all actives have a fitted effect of over 45% in size
Method in brief: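 HCT-116 p53RE-bla, 4,000 cells/well, 5 h pre-incubation; cpd + rat liver microsomes 0.5 mg/mL + NADPH 0.5 mg/mL (final); 16 h, 37 C; CellTiter-Glo, 30 min RT; luminescence.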

[10] = p53 small molecule agonists, cell-based qHTS assay: qHTS cell viability counter screen (AID 1963581); also: nearly all actives have a fitted effect of over 45% in size
Method in brief: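 p53RE-bla HCT-116 cells, compounds added 5 h after plating and incubated 16 h at 37 C. Cytotoxicity measured in the same wells as intracellular ATP by CellTiter-Glo luminescence after 30 min at room temperature.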

[11] = target: 5-hydroxytryptamine receptor 2A (Homo sapiens) (UniProt P28223); assay: 5-hydroxytryptamine receptor 2A (HTR2A) small molecule agonists, cell-based qHTS assay (AID 1963587); also: nearly all actives have a fitted effect of over 30% in size
Method in brief: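 Kinetic calcium-flux fluorescence (2 min, 1 sec intervals) after compound addition in agonist mode. HTR2A-CHO cells were cultured 18 h, then dye-loaded 1 h at 37 C.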

[12] = target: Muscarinic acetylcholine receptor M1 (Homo sapiens) (UniProt P11229); assay: Cholinergic receptor muscarinic 1 (CHRM1) small molecule antagonists, cell-based qHTS assay (AID 1963588); also: nearly all actives have a fitted effect of over 40% in size
Method in brief: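 CHRM1-CHO calcium-flux assay, antagonist mode. Cells were seeded 18 h, dye-loaded 1 h at 37 C and given compound for 5 min at RT, then acetylcholine was added at 50nM. FDSS fluorescence was read 3 min; 15 concentrations, three runs.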

[13] = target: Muscarinic acetylcholine receptor M1 (Homo sapiens) (UniProt P11229); assay: Cholinergic receptor muscarinic 1 (CHRM1) small molecule agonists, cell-based qHTS assay (AID 1963589); also: nearly all actives have a fitted effect of over 35% in size
Method in brief: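 CHO cells stably expressing human CHRM1 were loaded with calcium dye for 1 h at 37 C, then compound was added in agonist mode. Intracellular calcium fluorescence was followed kinetically at 1 s intervals. Fifteen concentrations were tested in three independent runs.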

[14] = target: Beta-2 adrenergic receptor (Homo sapiens) (UniProt P07550); assay: Adrenergic beta2 receptor (ADRB2) small molecule antagonists, cell-based qHTS assay (AID 1963592); also: series mostly up to about 92 µM; nearly all actives have a fitted effect of over 50% in size
Method in brief: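 Cells (CHO, stable ADRB2 overexpression) incubated 18-20hr at 37C; compounds added from DMSO; agonist mix (1nM isoproterenol, 100uM IBMX, 25uM Ro-20-1724) added; 0.5hr RT; d2-cAMP and anti-cAMP-cryptate added; 1hr RT; 665/615 nm read.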

[15] = target: Beta-2 adrenergic receptor (Homo sapiens) (UniProt P07550); assay: Adrenergic beta2 receptor (ADRB2) small molecule agonists, cell-based qHTS assay (AID 1963593);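 also: CHO cells stably overexpressing human ADRB2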
Method in brief: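 CHO cells stably over-expressing ADRB2 were plated overnight at 37C, then dosed with compounds plus a stimulation mix containing 100uM IBMX and 25uM Ro-20-1724 for 0.5hr at room temperature. cAMP was measured by HTRF competition, 1hr.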

[16] = target: D(2) dopamine receptor (Homo sapiens) (UniProt P14416); assay: Dopamine D2 receptor (DRD2) small molecule agonists, cell-based qHTS assay (AID 1963594); also: nearly all actives have a fitted effect of over 35% in size
Method in brief: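 cAMP accumulation in DRD2-HEK293 cells measured by HTRF after 1 h detection; compounds added 10 min before NKH477 (200nM […]) forskolin-analogue stimulation, 30 min at room temperature, with Ro20-1724 present at 0.1 mM final.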

[17] = target: D(2) dopamine receptor (Homo sapiens) (UniProt P14416); assay: Dopamine D2 receptor (DRD2) small molecule antagonists, cell-based qHTS assay (AID 1963595; active = well fitted inhibition curve with a large enough effect in the signal ratio in the repeat runs, with a control signal flat; the % refers to the signal ratio)
Method in brief: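 Readout: HTRF cAMP, cAMP-d2 competing with cellular cAMP for anti-cAMP cryptate, read after 1 h. Cells: DRD2-HEK293. Conditions: 0.1 mM Ro20-1724, 12 nM quinpirole, 200 nM NKH477, 30 min RT.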

[18] = cAMP Responsive Elements (CRE) small molecule agonists, cell-based qHTS assay (AID 1963590)
Method in brief: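 CRE-bla HEK 293T cells, 2,000/well in DMEM with 10% dialyzed FBS and 25 mM HEPES, pre-incubated 18 h at 37 C, then exposed to compound 3 h at 37 C. Beta-lactamase reporter read with LiveBLAzer B/G FRET substrate after 2 h at room temperature.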

[19] = cAMP Responsive Elements (CRE) small molecule antagonists, cell-based qHTS assay (AID 1963591; active = well fitted inhibition curve with a large enough effect in the signal ratio in the repeat runs, not every such curve was filed as active; the % refers to the signal ratio)
Method in brief: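 CRE-bla HEK293T cells plated 18 h, then given compound plus NKH477 at 0.25 uM final for 3 h at 37C. Beta-lactamase reporter read with LiveBLAzer B/G FRET substrate after 2 h at room temperature.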

Measured: Potency

Beta-2 adrenergic receptor (Homo sapiens), sequence (P07550 whole entry, looked up): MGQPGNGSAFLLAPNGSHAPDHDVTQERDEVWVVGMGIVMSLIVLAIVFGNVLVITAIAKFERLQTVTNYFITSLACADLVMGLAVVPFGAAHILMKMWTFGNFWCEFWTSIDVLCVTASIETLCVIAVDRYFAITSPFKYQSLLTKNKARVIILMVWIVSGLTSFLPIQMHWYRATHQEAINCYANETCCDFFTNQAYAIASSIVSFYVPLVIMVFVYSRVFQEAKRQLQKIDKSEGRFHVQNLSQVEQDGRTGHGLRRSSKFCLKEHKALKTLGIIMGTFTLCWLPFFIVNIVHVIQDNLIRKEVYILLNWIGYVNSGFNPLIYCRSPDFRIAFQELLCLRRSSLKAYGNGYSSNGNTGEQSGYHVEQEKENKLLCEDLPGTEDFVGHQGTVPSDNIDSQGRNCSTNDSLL
KiSS-1 receptor (Homo sapiens), sequence (Q969F8 whole entry, looked up): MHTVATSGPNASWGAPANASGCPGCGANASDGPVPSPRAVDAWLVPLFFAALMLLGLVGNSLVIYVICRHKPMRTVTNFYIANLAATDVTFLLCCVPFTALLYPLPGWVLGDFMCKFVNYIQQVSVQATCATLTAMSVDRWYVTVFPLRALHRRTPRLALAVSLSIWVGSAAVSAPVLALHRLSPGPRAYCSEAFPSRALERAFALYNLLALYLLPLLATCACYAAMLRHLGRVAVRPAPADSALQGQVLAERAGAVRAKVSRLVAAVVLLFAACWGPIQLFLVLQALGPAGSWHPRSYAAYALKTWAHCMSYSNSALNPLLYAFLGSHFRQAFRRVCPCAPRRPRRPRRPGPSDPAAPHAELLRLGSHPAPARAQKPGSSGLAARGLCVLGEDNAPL
D(2) dopamine receptor (Homo sapiens), sequence (P14416 whole entry, looked up): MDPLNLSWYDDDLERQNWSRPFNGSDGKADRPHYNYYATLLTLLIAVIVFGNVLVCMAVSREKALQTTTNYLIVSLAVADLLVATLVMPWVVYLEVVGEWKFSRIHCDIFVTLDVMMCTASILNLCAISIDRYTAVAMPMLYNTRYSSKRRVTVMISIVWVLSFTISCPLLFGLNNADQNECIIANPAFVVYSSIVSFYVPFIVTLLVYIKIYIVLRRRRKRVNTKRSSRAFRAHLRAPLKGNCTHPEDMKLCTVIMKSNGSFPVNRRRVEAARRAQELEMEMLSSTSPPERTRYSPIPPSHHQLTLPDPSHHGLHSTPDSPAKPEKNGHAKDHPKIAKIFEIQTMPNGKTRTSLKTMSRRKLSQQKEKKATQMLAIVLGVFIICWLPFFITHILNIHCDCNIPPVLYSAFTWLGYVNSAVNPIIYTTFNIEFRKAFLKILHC
Muscarinic acetylcholine receptor M1 (Homo sapiens), sequence (P11229 whole entry, looked up): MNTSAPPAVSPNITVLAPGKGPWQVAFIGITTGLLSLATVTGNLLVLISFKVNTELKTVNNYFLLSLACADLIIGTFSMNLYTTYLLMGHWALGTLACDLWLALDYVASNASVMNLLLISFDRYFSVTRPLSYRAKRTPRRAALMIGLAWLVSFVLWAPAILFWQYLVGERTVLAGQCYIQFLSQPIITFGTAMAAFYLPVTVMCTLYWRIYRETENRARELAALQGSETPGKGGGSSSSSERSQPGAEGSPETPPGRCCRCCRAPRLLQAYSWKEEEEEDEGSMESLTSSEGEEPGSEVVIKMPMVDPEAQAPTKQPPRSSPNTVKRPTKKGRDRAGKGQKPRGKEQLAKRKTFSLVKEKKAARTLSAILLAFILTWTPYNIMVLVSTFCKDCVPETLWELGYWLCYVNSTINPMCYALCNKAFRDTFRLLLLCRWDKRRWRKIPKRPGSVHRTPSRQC
Gonadotropin-releasing hormone receptor (Homo sapiens), sequence (P30968 whole entry, looked up): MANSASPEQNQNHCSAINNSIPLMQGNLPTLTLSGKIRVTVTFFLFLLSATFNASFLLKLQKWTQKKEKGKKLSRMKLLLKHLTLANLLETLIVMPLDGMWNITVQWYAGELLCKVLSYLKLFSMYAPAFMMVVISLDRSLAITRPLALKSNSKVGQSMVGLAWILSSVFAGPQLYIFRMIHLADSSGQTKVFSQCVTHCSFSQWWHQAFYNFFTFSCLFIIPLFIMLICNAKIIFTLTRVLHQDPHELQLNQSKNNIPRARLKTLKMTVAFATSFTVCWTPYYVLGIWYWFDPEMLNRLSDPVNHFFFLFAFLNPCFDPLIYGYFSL
5-hydroxytryptamine receptor 2A (Homo sapiens), sequence (P28223 whole entry, looked up): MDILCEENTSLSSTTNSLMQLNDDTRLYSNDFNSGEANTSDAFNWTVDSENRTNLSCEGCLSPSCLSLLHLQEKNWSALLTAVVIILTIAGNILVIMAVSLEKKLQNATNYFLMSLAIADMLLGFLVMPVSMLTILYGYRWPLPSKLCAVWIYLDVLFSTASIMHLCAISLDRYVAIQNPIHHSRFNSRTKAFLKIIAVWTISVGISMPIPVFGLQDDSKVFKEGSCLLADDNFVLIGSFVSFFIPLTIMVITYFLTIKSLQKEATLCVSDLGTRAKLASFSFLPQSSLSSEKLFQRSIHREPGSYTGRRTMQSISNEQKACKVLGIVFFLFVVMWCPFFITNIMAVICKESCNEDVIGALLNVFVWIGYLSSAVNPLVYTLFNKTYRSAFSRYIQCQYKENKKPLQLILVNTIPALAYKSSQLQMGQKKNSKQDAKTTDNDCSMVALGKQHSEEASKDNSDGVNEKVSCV

COCCCCCCCCOCCC[Si](C)(O[Si](C)(C)C)O[Si](C)(C)C
active: [1] 61.1 µM
not listed: [18] | [19]
inactive: all other assays above

CC(=O)N[C@@H](CO)C(=O)N[C@@H](CC(=O)O)C(=O)N[C@@H](CCCCN)C(=O)N1CCC[C@H]1C(=O)O (Ac-SDKP-OH)
not listed: [11] | [12] | [13]
inactive: all other assays above

CC[C@@H](N)CO
not listed: [15]
inactive: all other assays above

Source: PubChem BioAssay (Tox21)
